The results in this text go back to PubChem BioAssay.

One test addresses Albumin (Bos taurus) (UniProt P02769). As to the kind of experiment: bovine serum albumin binders on microarray, profiling panel, artefact control for SMM control protein annotation, biochemical, small-molecule microarray, Alexa647 label, 635/667 nm fluorescence (AID 1118).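 Note: score merges 667 nm emission intensity and signal-to-noise per printed compound spot.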 The settings on record: BSA-A647 binding, fluorescence 635 nm, higher = more signal.
A short description of test [1]: small-molecule microarray binders of probe aXIP, primary screen, biochemical, NeuroSMM set, 635/667 nm fluorescence (AID 1119).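 Note: probe is the protein aXip251-270 applied at 1 µg/mL to compound-printed slides; binding of probe to printed compounds measured as 667 nm fluorescence plus signal to noise.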 The settings on record: higher = more signal, called active from +8 up or from −8 down.
Test [2] can be described thus: small-molecule binders of probe aNOTCH3, primary screen, biochemical, small-molecule microarray, 635/667 nm fluorescence (AID 1120).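 Note: probe is a biotin-tagged antibody raised against NOTCH3 rather than NOTCH3 protein; score merges spot fluorescence near 667 nm with spot signal to noise.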 The note with it: higher = more signal.
Test [3] can be described thus: small-molecule binders of probe aNOTCH2, primary screen, biochemical, small-molecule microarray, 635/667 nm fluorescence (AID 1121).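 Note: score merges feature fluorescence read at 667 nm with its signal to noise.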 The settings on record: higher = more signal.
Test [4] concerns the target Carbonic anhydrase 2 (Homo sapiens) (UniProt P00918). As to the kind of experiment: CAII small-molecule binders, profiling panel, biochemical, small-molecule microarray, Alexa647-labelled CAII (AID 1122). The settings on record: CAII-A647 binding fluorescence, higher = more signal.
Test [5] is described as follows: COS7 lysate on small-molecule microarray, probe aHis, 635 nm (AID 1123).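 Note: z-score combines 667nm fluorescence intensity with signal-to-noise per printed compound spot.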 The settings on record: COS7 cell lysate, fluorescence, higher = more signal.
Test [6] can be described thus: compound binding in COS7 lysate, probe aLAP1, primary screen, cell lysate, small-molecule microarray (AID 1124).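 Note: lysate comes from COS7 cells expressing LAP1 and is applied at 0.3 µg/mL; score merges spot fluorescence near 667 nm with signal-to-noise over triplicate slides.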 The settings on record: probe aLAP1, fluorescence, higher = more signal.
Another test relates to Sam68 (KHDRBS1). As to the kind of experiment: Sam68 small-molecule binders, primary screen, biochemical, small-molecule microarray, 635 nm fluorescence (AID 1125).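 Note: score merges 667 nm channel intensity with signal to noise over triplicate slides.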 The settings on record: small-molecule microarray binding, higher = more signal.
Test [7] relates to Chordin-like protein 2 (CHRDL2). As to the kind of experiment: CHRDL2 small-molecule binders, primary screen, biochemical, small-molecule microarray, 635 nm fluorescence (AID 1126).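 Note: printed compound slides probed with Chrdl2 protein at 4 µg/mL for 1 h at 4 C; score merges 667 nm emission intensity with signal to noise over three replicate slides.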 The note with it: small-molecule microarray binding, fluorescence 635 nm; higher = more signal.
The target of test [8] is Concanavalin-A (Canavalia ensiformis) (UniProt P02866). As to the kind of experiment: ConA small-molecule binders, primary screen, artefact control for SMM control protein annotation, biochemical, small-molecule microarray, Alexa647 label, 635 nm (AID 1127).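 Note: z combines 667 nm emission intensity with signal-to-noise across three replicate slides.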 The settings on record: ConA-A647 binding fluorescence, higher = more signal.
Test [9] is described as follows: anti-His antibody binders, primary screen, artefact control for SMM control protein annotation, biochemical, small-molecule microarray, 635 nm fluorescence (AID 1128).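 Note: score merges feature fluorescence with signal-to-noise for each printed compound spot.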 The note with it: anti-His Alexa647 antibody binding, higher = more signal.
Test [10] deals with Human papillomavirus type 1a E7 protein (residues 1-88). As to the kind of experiment: HPV1a E7 small-molecule binders, primary screen, biochemical, small-molecule microarray, residues 1-88, 635 nm (AID 1129). The settings on record: small-molecule microarray binding, fluorescence 635 nm; higher = more signal.
In test [11] the target is Focal adhesion kinase 1 (Homo sapiens) (UniProt Q05397). As to the kind of experiment: small-molecule microarray binders of FAK, primary screen, biochemical, 635/667 nm fluorescence, BSA, DTT (AID 1130).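 Note: composite of spot emission at 667 nm and signal to noise over triplicate slides.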 The note with it: PTK2 binding, 635 nm fluorescence, higher = more signal.
Test [12] concerns Fibrinogen (Alexa647-labelled). As to the kind of experiment: fibrinogen binders on compound microarrays, profiling panel, artefact control for SMM control-protein annotation, biochemical, small-molecule microarray, 635/667 nm fluorescence (AID 1131).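 Note: z-score merges 667 nm fluorescence with per-spot signal-to-noise over triplicate slides.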 The settings on record: fibrinogen-A647 binding fluorescence, higher = more signal.
Test [13] has as its target Follistatin (Homo sapiens) (UniProt P19883). As to the kind of experiment: follistatin binders on small-molecule microarrays, primary screen, biochemical, small-molecule microarray, 635/667 nm fluorescence (AID 1132). The settings on record: FST binding, 635 nm fluorescence, higher = more signal.
Test [14] concerns the target Fibroblast growth factor 2 (Homo sapiens) (UniProt P09038). As to the kind of experiment: FGF2 binders on small-molecule microarrays, primary screen, biochemical, small-molecule microarray, 635/667 nm fluorescence (AID 1133). The note with it: small-molecule microarray binding, FGF2, fluorescence 635/667; higher = more signal.
Test [15] in a line: mitochondrial membrane potential change in A549 cells, profiling panel, cell-based, JC-1 fluorescence, basal, 24 h, 100 nL (AID 1138).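 Note: A549 lung adenocarcinoma cells under basal conditions with no added stimulus; test concentration not given here.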 The settings on record: higher = more signal.
Another test relates to Lefty1. As to the kind of experiment: Lefty1 binders on small-molecule microarrays, primary screen, biochemical, small-molecule microarray, 635/667 nm fluorescence (AID 1139). The note with it: small-molecule microarray binding, fluorescence 635/667; higher = more signal.
For test [16], the system named is wheat germ agglutinin (Triticum aestivum), Alexa647-labelled. As to the kind of experiment: wheat germ agglutinin binders on compound microarrays, profiling panel, artefact control for SMM control-protein annotation, biochemical, small-molecule microarray, 635/667 nm fluorescence (AID 1140).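 Note: score merges 667 nm feature emission with signal to noise over triplicate slides.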 The note with it: WGA-A647 binding, 635 nm fluorescence, higher = more signal.

The target in test [17] is Luciferin 4-monooxygenase (Photinus pyralis) (UniProt P08659). As to the kind of experiment: firefly luciferase enzyme inhibitors, primary screen, biochemical, luminescence, purified enzyme, 2006 set (AID 1141).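 Note: cell-free assay with purified firefly luciferase at 100 ng per well in PBS; test concentration not given here.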 The note with it: SteadyGlo luminescence, 30 min, higher = more signal, called active from +8 up or from −8 down.

Each structure is given as a SMILES string. Activity calls are given as the source filed them.

Chain of Follistatin (Homo sapiens) (P19883 whole entry, looked up): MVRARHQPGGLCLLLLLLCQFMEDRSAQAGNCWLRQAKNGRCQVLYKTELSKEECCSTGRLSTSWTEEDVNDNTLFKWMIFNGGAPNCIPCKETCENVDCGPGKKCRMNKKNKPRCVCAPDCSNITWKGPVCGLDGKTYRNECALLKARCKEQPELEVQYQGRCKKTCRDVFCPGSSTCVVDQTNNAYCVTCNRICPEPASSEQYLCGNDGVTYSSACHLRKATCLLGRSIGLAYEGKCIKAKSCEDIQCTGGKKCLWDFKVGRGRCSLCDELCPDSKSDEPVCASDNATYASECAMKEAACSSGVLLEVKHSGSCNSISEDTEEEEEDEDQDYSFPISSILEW
Chain of Fibroblast growth factor 2 (Homo sapiens) (P09038 whole entry, looked up): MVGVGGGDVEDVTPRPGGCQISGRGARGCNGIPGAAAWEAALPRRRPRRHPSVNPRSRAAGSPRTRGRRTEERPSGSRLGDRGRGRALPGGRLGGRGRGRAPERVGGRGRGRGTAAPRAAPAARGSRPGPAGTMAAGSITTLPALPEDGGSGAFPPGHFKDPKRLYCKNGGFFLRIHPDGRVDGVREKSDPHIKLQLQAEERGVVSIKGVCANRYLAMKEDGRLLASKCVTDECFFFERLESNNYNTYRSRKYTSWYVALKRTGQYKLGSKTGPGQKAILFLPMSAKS
Chain of Focal adhesion kinase 1 (Homo sapiens) (Q05397 whole entry, looked up): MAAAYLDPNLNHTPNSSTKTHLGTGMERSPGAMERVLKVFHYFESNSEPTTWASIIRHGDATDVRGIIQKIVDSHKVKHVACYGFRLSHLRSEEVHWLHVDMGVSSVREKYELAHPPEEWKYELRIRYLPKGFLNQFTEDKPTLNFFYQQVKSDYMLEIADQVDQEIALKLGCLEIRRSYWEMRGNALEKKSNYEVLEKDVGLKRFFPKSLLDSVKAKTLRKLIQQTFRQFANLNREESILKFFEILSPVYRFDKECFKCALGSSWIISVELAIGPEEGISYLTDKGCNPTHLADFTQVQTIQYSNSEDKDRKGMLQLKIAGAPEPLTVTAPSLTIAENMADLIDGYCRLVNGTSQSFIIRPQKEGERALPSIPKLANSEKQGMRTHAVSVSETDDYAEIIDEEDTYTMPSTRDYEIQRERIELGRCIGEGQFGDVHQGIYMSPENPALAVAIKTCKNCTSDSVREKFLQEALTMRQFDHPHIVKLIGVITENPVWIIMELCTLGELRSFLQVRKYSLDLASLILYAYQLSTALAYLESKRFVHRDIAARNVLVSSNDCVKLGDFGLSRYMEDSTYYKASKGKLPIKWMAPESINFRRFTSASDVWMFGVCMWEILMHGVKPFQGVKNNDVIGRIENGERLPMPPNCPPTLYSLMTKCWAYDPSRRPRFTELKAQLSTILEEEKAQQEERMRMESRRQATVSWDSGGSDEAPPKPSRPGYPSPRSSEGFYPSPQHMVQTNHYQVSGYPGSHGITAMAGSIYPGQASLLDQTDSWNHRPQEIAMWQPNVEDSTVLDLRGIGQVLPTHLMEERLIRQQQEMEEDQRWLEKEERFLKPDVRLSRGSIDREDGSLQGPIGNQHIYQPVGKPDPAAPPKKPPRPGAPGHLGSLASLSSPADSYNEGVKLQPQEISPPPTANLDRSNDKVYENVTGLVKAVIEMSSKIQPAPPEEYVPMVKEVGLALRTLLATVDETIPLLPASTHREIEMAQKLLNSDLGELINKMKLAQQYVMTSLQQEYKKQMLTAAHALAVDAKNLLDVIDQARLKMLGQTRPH
Chain of Albumin (Bos taurus) (P02769 whole entry, looked up): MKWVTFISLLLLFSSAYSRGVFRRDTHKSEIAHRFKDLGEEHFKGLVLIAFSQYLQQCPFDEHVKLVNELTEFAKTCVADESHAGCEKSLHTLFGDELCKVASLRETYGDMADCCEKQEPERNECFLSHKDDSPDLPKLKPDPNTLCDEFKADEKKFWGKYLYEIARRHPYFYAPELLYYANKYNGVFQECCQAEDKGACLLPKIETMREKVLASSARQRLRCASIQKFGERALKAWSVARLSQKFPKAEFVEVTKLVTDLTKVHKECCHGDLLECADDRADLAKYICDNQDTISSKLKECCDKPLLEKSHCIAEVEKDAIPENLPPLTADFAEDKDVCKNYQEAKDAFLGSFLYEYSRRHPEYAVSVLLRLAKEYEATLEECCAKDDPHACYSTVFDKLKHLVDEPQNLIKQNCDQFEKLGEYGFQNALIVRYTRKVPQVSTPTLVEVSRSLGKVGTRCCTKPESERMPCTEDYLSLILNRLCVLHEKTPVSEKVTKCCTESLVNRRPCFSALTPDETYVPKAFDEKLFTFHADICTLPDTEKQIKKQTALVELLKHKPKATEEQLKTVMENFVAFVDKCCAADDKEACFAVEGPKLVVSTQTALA
Chain of Concanavalin-A (Canavalia ensiformis) (P02866 whole entry, looked up): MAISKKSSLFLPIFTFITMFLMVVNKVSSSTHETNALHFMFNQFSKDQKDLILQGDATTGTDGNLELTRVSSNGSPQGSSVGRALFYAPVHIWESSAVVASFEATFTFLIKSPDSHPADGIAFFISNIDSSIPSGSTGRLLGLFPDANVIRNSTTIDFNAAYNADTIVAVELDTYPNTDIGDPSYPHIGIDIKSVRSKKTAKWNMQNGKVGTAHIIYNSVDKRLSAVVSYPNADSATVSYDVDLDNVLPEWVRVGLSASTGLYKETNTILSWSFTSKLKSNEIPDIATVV
Chain of Luciferin 4-monooxygenase (Photinus pyralis) (P08659 whole entry, looked up): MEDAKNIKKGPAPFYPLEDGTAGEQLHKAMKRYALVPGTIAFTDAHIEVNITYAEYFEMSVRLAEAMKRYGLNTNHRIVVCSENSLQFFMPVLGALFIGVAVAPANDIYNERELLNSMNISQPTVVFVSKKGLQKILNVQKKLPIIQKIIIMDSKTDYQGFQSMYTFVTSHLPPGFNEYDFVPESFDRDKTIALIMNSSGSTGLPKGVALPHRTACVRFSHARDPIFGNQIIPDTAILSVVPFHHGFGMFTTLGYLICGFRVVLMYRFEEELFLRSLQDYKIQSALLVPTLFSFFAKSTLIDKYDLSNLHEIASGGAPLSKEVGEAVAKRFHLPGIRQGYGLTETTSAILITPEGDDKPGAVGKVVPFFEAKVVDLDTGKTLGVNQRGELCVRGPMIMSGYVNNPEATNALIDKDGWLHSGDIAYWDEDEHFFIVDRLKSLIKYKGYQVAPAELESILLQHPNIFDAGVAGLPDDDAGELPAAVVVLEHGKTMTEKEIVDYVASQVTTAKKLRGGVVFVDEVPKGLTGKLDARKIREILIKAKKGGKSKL

As to `COCCCNC(=O)[C@@]1(Sc2ccc(C)cc2)CC(=O)N(Cc2ccccc2)[C@@H]1c1ccc(CO)cc1I`, the composite z-score was 0.757 with Albumin (Bos taurus); -0.178 in [2]; 0.0079 in test [3]; 0.688 in test [4]; 0.987 in test [5]; 0.791 in test [6]. Moreover, the composite z-score was -0.249 with Sam68 (KHDRBS1); -0.527 in test [7]; -1.27 in [8]; 0.101 in test [9]; 0.264 in test [10]; -0.303 in test [11]. Also, the composite z-score is -0.154 in test [12]; -0.191 in test [13]; -0.376 in test [14]; -1.13 in the test with Lefty1; -0.308 in test [16]. The composite Z-score in test [1] is 0.394 (inactive). In addition, the z-score is 1.63 in test [15] and -0.848 (inactive) in test [17].
For `C=C(COC)/C(=C/C[C@H](OC(=O)c1ccncc1)c1ccc(CO)o1)c1cc(C(=O)OC)ccc1OC`, the composite z-score in the test with Albumin (Bos taurus) was 0.439; in test [2], 0.0222; in test [3] it was -0.0255; in [4], 0.554; in test [5] it was 1.17; in test [6], 0.347. Also, the composite z-score is 1.15 in the test with Sam68 (KHDRBS1); 0.79 in test [7]; 0.889 in [8]; 1.38 in [9]; 1.12 in test [10]; -0.113 in test [11]. The composite z-score in [12] is -0.0921; in test [13] it was 1.22; in [14], 1.32; with Lefty1, 1.14; in [16], 0.113. Also, the composite Z-score in test [1] was 0.515 (inactive). For the same molecule, the z-score was -0.713 in [15] and -0.448 (inactive) in [17].
Regarding `O=C1[C@H]2[C@H]3[C@H](O)[C@H](O)CC(=NOC[C@@H](O)COCc4ccco4)[C@@H]3CC[C@H]2C(=O)N1c1ccc(F)cc1F`, the composite z-score is -0.126 with Albumin (Bos taurus); -0.205 in [2]; -0.14 in [3]; -0.438 in [4]; -1.08 in [5]; 0.0425 in [6]. The composite z-score in the test on Sam68 (KHDRBS1) was 0.235; in test [7] it was 1.38; in test [8], -0.359; in test [9] it was -0.0634; in test [10], 0.126; in test [11] it was -0.358. Moreover, the composite z-score is -0.313 in test [12]; 0.532 in [13]; 0.646 in test [14]; 0.59 with Lefty1; -0.385 in test [16]. Also, in test [1], the composite Z-score was -0.397 (inactive). The figures for the z-score in [15] and in test [17] were -0.808 and 1.03 (inactive), respectively.
For the molecule `O=C1[C@H]2[C@H]3[C@H](O)[C@H](O)CC(=NOCc4ccccc4)[C@H]3CC[C@H]2C(=O)N1C[C@@H]1CCCO1`, the composite z-score in the test with Albumin (Bos taurus) was 0.5; in [2], 0.132; in test [3], -0.12; in [4], 0.432; in test [5] it was 0.469; in [6], 0.491. The composite z-score in the test on Sam68 (KHDRBS1) was 0.232; in [7] it was 0.312; in test [8], 0.652; in [9] it was 0.216; in test [10] it was 0.586; in test [11] it was -0.0074. For the same molecule, the composite z-score in [12] is 0.953; in test [13] it was 0.393; in test [14], 1.12; in the test with Lefty1, 0.249; in test [16], 0.352. Also, the composite Z-score in test [1] was 0.324 (inactive). Besides, the z-score in [15] is -0.877; in test [17], 0.949 (inactive).
`CC(C)NC(=O)[C@@H]1c2ccccc2C(=O)N(CC23CC4CC(CC(C4)C2)C3)[C@H]1c1ccc(CO)cc1`: the composite z-score with Albumin (Bos taurus) was 0.283; in test [2], 0.106; in [3], -0.125; in [4] it was 0.25; in test [5] it was 1.65; in test [6], 0.397. Besides, the composite z-score in the test with Sam68 (KHDRBS1) was determined as 1.3; in [7], 0.533; in test [8], 1.08; in test [9], 0.526; in test [10], 1.23; in [11], 0.417. Further, the composite z-score came to 0.973 in test [12]; 1.35 in test [13]; 0.615 in [14]; 0.822 with Lefty1; 0.298 in [16]. In test [1], the composite Z-score is -0.178 (inactive). Moreover, the results for the z-score in [15] and in test [17] were 0.689 and 0.892 (inactive), respectively.
As for `COc1ccc(O[C@H]2C=C[C@@H](c3ccccc3)O[C@@H]2COC(=O)N2CCCCC2)cc1`, the composite z-score was -0.725 in the test with Albumin (Bos taurus); -0.131 in test [2]; -0.111 in [3]; -0.29 in test [4]; -0.482 in test [5]; 0.0033 in test [6]. Further, the composite z-score in the test on Sam68 (KHDRBS1) is -0.907; in [7], 0.387; in [8] it was -0.578; in test [9], -0.475; in test [10], -1.23; in [11] it was -0.073. For the same molecule, the composite z-score in test [12] is -0.528; in test [13] it was 0.12; in test [14] it was 0.571; with Lefty1, 0.225; in [16], -0.249. Moreover, the composite Z-score in test [1] was 0.0229 (inactive). Besides, the z-score in test [15] is -0.433; in test [17], 0.711 (inactive).
